{
  "source": "PubChem BioAssay AID686979",
  "about": "(National Center for Advancing Translational Sciences (NCATS), 2013)",
  "note": "About 50,000 (12%) of roughly 420,000 compounds were called active. Inconclusive results (about 26%) are left out. The full list was thinned out, with actives kept by preference. A number with no mark means an inactive call. The call rests on the fitted dose curve; in most records, active means well fitted inhibition curve with a large enough effect; inconclusive means small, poorly fitted or top-dose-only effect; inactive means flat fitted curve, though single readings scatter. Where a SMILES comes first, the peptide text is derived from it. Bridges are numbered along the chain shown (N, C = ends). [ ]: non-standard residue; d: D form. The star is where a group is joined. X4 = CC[C@H](C)CCCCC(=O)*; Dab = NCC[C@H](N)C(=O)O",
  "data": [
    {"test": "qHTS for Inhibitors of human tyrosyl-DNA phosphodiesterase 1 (TDP1): qHTS in cells in presence of CPT; further: nearly all actives have a fitted effect of over 55% in size; further: potency means the concentration at half of the fitted maximal effect; on activity change, negative = growth inhibition: on the % scale 0 is the no-effect control and ±100 the full control effect", "conditions": "chicken DT40 Tdp1-/-;hTDP1 cells + 20 nM CPT, ATP luminescence, 48 h; series mostly up to 46.2 µM; activity change, negative = growth inhibition: at the top concentration", "how_it_was_run": "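Chicken DT40 Tdp1-/- cells complemented with human TDP1, 400 cells/well, exposed to compounds plus 20 nM camptothecin for at least 48 h at 37 C; viability read as ATP content by CellTiter-Glo luminescence.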", "values": [
      {"compound": "CS(=O)(=O)c1cccc(-c2ccc3nncn3c2)c1", "activity change, negative = growth inhibition": "11.7%"},
      {"compound": "CCCCNC(=O)CSc1nc2cc3c(cc2c(=O)n1CCCCCC(=O)NCc1ccc2c(c1)OCO2)OCO3", "activity change, negative = growth inhibition": "9.03%"},
      {"compound": "Cc1cc(C)cc(-c2nnc(SCC(=O)NC3CC3)o2)c1", "activity change, negative = growth inhibition": "-10.3%"},
      {"compound": "Cc1cccc(NC(=O)Nc2ccc(OCc3ccccc3)cc2)n1", "activity change, negative = growth inhibition": "-26.1%"},
      {"compound": "CCOc1cc(C)c(Cl)cc1S(=O)(=O)n1nnc2ccccc21", "activity change, negative = growth inhibition": "-14.4%"},
      {"compound": "N[C@H]1CN(c2c(F)cc3c(=O)c(C(=O)O)cn(C4C[C@H]4F)c3c2Cl)CC12CC2", "note": "(some centres undefined)", "activity change, negative = growth inhibition": "-5.28%"},
      {"compound": "CCOC(=O)c1ccc2[nH]c3c(c2c1)CCCC3NC=O", "note": "(centres undefined)", "activity change, negative = growth inhibition": "-24.5%"},
      {"compound": "CC(=O)Nc1ccc(C(=O)NNC(=O)CCCCC(=O)NNC(=O)c2ccc(NC(C)=O)cc2)cc1", "activity change, negative = growth inhibition": "-3.53%"},
      {"compound": "Cc1ccccc1CN1CCC(CNC(=O)c2c(C)oc3ncnc(N4CCCCC4)c23)CC1", "activity change, negative = growth inhibition": "-37.6%"},
      {"compound": "COc1ccc(-n2c(Cc3cccn3C)nnc2SCC(=O)Nc2cc(C)cc(C)c2)cc1", "activity change, negative = growth inhibition": "2.23%"},
      {"compound": "O=C(CCc1ccccc1)Nc1ncc([N+](=O)[O-])s1", "Potency": "20.6 µM (active)"},
      {"compound": "C=CCNC(=O)COC(=O)c1ccccc1C(=O)N(C)C1CCCCC1", "activity change, negative = growth inhibition": "-5.9%"},
      {"compound": "O=C(COC(=O)c1cccnc1Cl)Nc1ccc(S(=O)(=O)N2CCOCC2)cc1", "activity change, negative = growth inhibition": "-4.85%"},
      {"compound": "Cc1ccccc1OCCC(=O)OCC(=O)NCCc1ccc(S(N)(=O)=O)cc1", "activity change, negative = growth inhibition": "-4.61%"},
      {"compound": "CCCc1c(C)nc2scc(-c3ccc(Cl)cc3)n2c1=O", "activity change, negative = growth inhibition": "-12.2%"},
      {"compound": "Cc1ccc(C(=O)NCCNC(=O)c2cnccn2)cc1", "activity change, negative = growth inhibition": "8.28%"},
      {"compound": "CC(C)c1ccc(S(=O)(=O)N2CCN(C(=O)c3ccc(N4CCCC4)c([N+](=O)[O-])c3)CC2)cc1", "Potency": "16.4 µM (active)"},
      {"compound": "O=C(NCCN1CCOCC1)/C(=C/c1ccc(F)cc1)NC(=O)c1ccccc1", "activity change, negative = growth inhibition": "-3.57%"},
      {"compound": "CCC(C(=O)Nc1c(C)cccc1C)n1c(-c2cc(C)cs2)nc2ccccc21", "note": "(centres undefined)", "activity change, negative = growth inhibition": "0.528%"},
      {"compound": "C[C@H]1CN([C@@H](C)CO)C(=O)CCCn2cc(nn2)CO[C@@H]1CN(C)C(=O)Nc1ccccc1", "activity change, negative = growth inhibition": "8.28%"},
      {"compound": "COC(CNC(=O)Cn1ncc2ccsc2c1=O)OC", "activity change, negative = growth inhibition": "-2.79%"},
      {"compound": "CCOc1ccc2nc(NCCNC(=O)C(C)(C)C)c(C)cc2c1", "activity change, negative = growth inhibition": "-4.1%"},
      {"compound": "O=[N+]([O-])c1cccc(S(=O)(=O)NCc2ccccn2)c1", "Potency": "inactive"},
      {"compound": "COC(=O)c1cc(NC(=O)CC2C(=O)NCCN2C(=O)c2ccc(F)cc2)cc(C(=O)OC)c1", "note": "(centres undefined)", "activity change, negative = growth inhibition": "-7.17%"},
      {"compound": "CCCCn1c(N)c(N(CC)C(=O)c2ccccc2C(F)(F)F)c(=O)[nH]c1=O", "activity change, negative = growth inhibition": "3.08%"},
      {"compound": "CC1CCN(c2ccc3c(c2)S(=O)(=O)c2cc(C(=O)O)ccc2C3=O)CC1", "activity change, negative = growth inhibition": "6.79%"},
      {"compound": "O=C(Nc1ccc(Cl)cc1)Nc1ccc(Oc2cccnc2)nc1", "Potency": "18.4 µM (active)"},
      {"compound": "O=C(CNC(=O)c1cc(S(=O)(=O)N2CCOCC2)ccc1N1CCCC1)Nc1ccc(F)c(F)c1", "activity change, negative = growth inhibition": "-27.5%"},
      {"compound": "COc1ccc(CCNC(=O)C(=O)NCC2OCCN2S(=O)(=O)c2ccc(F)cc2)cc1OC", "note": "(centres undefined)", "activity change, negative = growth inhibition": "-25%"},
      {"compound": "Cc1ccc(NC(=O)COC(=O)CN2CCSC2=O)cc1F", "activity change, negative = growth inhibition": "-12.5%"},
      {"compound": "CC(C)N(c1ccccc1)c1ncnc(NCCC(=O)O)c1[N+](=O)[O-]", "activity change, negative = growth inhibition": "-14.3%"},
      {"compound": "COc1cc(NC(=O)CCS(=O)(=O)c2ccc3c(c2)oc(=O)n3C)cc(OC)c1", "activity change, negative = growth inhibition": "1.78%"},
      {"compound": "COc1ccc(NC(=O)N2CCCC2C(=O)NCc2ccccc2Cl)cc1", "note": "(centres undefined)", "activity change, negative = growth inhibition": "-17.9%"},
      {"compound": "Cn1c(N)c(C(=O)COC(=O)c2ccccc2NCc2ccco2)c(=O)n(C)c1=O", "activity change, negative = growth inhibition": "-11.2%"},
      {"compound": "CCC(C)CN1C(=O)CN(S(C)(=O)=O)CC1(C)C(=O)Nc1ccc2c(c1)OCCO2", "note": "(centres undefined)", "activity change, negative = growth inhibition": "-11.4%"},
      {"compound": "COc1ccc(CN2CC(C(=O)NC3CCCCC3)CC2=O)cc1", "note": "(centres undefined)", "activity change, negative = growth inhibition": "1.05%"},
      {"compound": "Cn1c(N)c(C(=O)COC(=O)COc2ccc(Cl)cc2)c(=O)n(C)c1=O", "activity change, negative = growth inhibition": "3.59%"},
      {"compound": "CC[C@H](C)CCCCC(=O)N[C@@H](CCN)C(=O)N[C@H](C(=O)N[C@@H](CCN)C(=O)N[C@H]1CCNC(=O)[C@@H]([C@H](C)O)NC(=O)[C@H](CCN)NC(=O)[C@H](CCN)NC(=O)[C@H](CC(C)C)NC(=O)[C@@H](CC(C)C)NC(=O)[C@H](CCN)NC1=O)[C@@H](C)O", "note": "(X4-[Dab]T[Dab][Dab][Dab][dL]L[Dab][Dab][dT]; lactam 4-C)", "activity change, negative = growth inhibition": "-18.2% [at 21.1 µM]"},
      {"compound": "COc1ccc(CCNC(=O)C2CCN(c3nn4c(=O)cc(C)nc4s3)CC2)cc1OC", "activity change, negative = growth inhibition": "2.71%"},
      {"compound": "O=C(Nc1ccc(N2CCOCC2)cc1)c1cccc2c(-c3ccc(F)c(F)c3)coc12", "activity change, negative = growth inhibition": "-58.3%"},
      {"compound": "C[C@H]1COc2cc(N3CCSCC3)ccc2S(=O)(=O)N1", "activity change, negative = growth inhibition": "-19.2%"},
      {"compound": "COCCn1c(C)cc(C(=O)CSc2nc3ccccc3c(=O)n2C(C)COC)c1C", "note": "(centres undefined)", "Potency": "20.6 µM (active)"},
      {"compound": "CC(=O)c1c(C)oc2ccc(NS(=O)(=O)c3ccc(C(=O)O)cc3)cc12", "activity change, negative = growth inhibition": "0.313%"},
      {"compound": "CC(=O)c1cccc(NC(=O)C2CCCN(S(=O)(=O)c3cccc4nonc34)C2)c1", "note": "(centres undefined)", "activity change, negative = growth inhibition": "-20.4%"},
      {"compound": "Clc1ccc(C[n+]2cc(-c3ccc(Cl)cc3)n3c2CCC3)cc1", "Potency": "4.61 µM (active)"},
      {"compound": "CC(C)(C)c1ccc(C(=O)C[N+]2(C)CCCc3ccccc32)cc1", "note": "(centres undefined)", "Potency": "3.55 µM (active)"},
      {"compound": "Cc1[nH]c(=O)c(C(=O)/C=C/c2ccccc2)c2c1CCCC2", "Potency": "5.8 µM (active)"},
      {"compound": "O=C(CN1CCN(c2ccc(F)cc2)CC1)Nc1ccccc1", "activity change, negative = growth inhibition": "-6.14%"},
      {"compound": "O=C(COC(=O)c1ccccc1OCCOc1ccccc1)Nc1cccc(Br)c1", "activity change, negative = growth inhibition": "-12%"}
    ]}
  ]
}
